# Reference: article PMC7862700, “An all-to-all approach to the identification of sequence-specific readers for epigenetic DNA modifications on cytosine”
# Key:
# Test in all cases: DAPPL (digital affinity profiling via proximity ligation, sequencing); 10 mM Tris-HCl pH 7.5, 50 mM NaCl, 1 mM DTT, 4% glycerol, room temperature, 30 min; GST-TFs on glutathione beads, 16-mer random dsDNA library, 0.1% formaldehyde crosslink after washing; high values mean tight binding
# FLI1 = molecular target: T1, FLI1 (Homo sapiens, UniProt Q01543 1-452); conditions: protein: recombinant; tags: N-terminal GST; dsDNA, one strand shown
# T1 sequence: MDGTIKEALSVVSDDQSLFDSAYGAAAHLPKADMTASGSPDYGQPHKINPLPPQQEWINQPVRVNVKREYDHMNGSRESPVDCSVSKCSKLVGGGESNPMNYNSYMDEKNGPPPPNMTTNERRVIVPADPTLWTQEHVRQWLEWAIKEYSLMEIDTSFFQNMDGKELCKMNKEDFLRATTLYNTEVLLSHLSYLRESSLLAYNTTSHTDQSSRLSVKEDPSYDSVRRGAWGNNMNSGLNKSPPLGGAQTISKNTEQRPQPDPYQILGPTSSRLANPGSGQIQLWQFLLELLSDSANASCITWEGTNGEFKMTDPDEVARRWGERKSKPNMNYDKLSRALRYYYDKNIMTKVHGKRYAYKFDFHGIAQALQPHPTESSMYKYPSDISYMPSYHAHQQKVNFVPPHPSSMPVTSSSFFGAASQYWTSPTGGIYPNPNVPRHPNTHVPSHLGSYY
# Method in brief: (§1)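 Sequencing on an Illumina NextSeq500 followed washing, crosslinking with 0.1% formaldehyde, proximity ligation (BsaI/T4 ligase, 1 h, 37 °C) and PCR amplification of pools that had been incubated for 30 min at room temperature with 200 nmole of a random double-stranded 16-mer DNA library in Tris/NaCl/DTT/glycerol buffer. Each pool held DNA-barcoded human transcription factors, expressed in yeast as GST fusions and captured on glutathione beads, plus a tag-only sample. Binding signal is a hexamer's read frequency for a factor divided by its frequency in the tag-only sample.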
# ELK1 = molecular target: T2, ELK1 (Homo sapiens, UniProt P19419 1-428); conditions: protein: recombinant; tags: N-terminal GST; dsDNA, one strand shown
# T2 sequence: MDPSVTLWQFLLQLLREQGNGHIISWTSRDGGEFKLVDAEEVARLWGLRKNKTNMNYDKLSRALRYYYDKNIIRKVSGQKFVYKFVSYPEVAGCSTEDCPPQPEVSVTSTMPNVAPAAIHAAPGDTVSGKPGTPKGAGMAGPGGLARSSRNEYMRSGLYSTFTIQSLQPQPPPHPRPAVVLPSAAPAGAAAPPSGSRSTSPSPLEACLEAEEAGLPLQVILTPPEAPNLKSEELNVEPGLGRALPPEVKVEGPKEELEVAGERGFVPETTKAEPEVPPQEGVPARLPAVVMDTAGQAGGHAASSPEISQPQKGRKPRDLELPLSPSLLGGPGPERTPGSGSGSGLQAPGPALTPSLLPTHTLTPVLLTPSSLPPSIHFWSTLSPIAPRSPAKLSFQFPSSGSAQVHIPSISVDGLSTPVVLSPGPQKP
# Method in brief: as §1
# GABPA = molecular target: T3, GABPA (Homo sapiens, UniProt Q06546 1-454); conditions: protein: recombinant; tags: N-terminal GST; dsDNA, one strand shown
# T3 sequence: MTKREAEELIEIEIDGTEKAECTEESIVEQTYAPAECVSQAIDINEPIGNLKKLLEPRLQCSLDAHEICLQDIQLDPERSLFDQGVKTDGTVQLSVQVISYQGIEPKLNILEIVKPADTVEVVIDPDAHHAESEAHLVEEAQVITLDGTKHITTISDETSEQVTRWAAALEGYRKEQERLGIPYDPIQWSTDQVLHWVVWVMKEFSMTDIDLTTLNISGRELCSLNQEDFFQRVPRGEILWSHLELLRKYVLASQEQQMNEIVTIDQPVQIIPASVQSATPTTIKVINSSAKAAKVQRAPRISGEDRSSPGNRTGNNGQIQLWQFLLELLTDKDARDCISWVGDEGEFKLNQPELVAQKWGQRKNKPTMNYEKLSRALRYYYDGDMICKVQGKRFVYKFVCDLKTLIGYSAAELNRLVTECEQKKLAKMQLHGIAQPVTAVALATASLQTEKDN
# Method in brief: as §1
# ERG = molecular target: T4, ERG (Homo sapiens, UniProt P11308 1-479); conditions: protein: recombinant; tags: N-terminal GST; dsDNA, one strand shown
# T4 sequence: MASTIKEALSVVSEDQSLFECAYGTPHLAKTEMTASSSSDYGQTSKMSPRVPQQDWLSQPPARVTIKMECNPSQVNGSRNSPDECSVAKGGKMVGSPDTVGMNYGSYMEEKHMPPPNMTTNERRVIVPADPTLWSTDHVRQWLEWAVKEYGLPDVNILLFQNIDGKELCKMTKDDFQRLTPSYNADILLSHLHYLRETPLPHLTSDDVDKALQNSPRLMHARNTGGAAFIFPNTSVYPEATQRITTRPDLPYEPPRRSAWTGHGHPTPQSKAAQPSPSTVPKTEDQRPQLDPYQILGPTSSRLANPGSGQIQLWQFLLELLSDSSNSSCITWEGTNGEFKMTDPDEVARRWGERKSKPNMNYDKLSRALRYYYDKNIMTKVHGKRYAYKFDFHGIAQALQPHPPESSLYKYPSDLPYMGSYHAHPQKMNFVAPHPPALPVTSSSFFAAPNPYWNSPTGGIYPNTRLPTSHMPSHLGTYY
# Method in brief: as §1
# ELF1 = ELF1 (Homo sapiens, UniProt P32519 1-619); conditions: protein: recombinant; tags: N-terminal GST; dsDNA, one strand shown
# Method in brief: as §1
# EHF = molecular target: T5, EHF (Homo sapiens, UniProt Q9NZC4 1-300); conditions: protein: recombinant; tags: N-terminal GST; dsDNA, one strand shown
# T5 sequence: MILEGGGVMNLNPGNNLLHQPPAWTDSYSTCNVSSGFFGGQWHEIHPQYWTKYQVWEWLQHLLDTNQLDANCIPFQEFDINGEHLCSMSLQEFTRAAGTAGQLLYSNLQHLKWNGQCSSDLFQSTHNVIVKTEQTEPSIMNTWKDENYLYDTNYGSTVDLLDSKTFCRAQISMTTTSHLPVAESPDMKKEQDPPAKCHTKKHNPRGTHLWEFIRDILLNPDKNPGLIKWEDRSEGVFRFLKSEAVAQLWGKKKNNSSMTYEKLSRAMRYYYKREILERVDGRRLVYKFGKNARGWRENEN
# Method in brief: as §1
# SPI1 = SPI1 (Homo sapiens, UniProt P17947 1-270); conditions: protein: recombinant; tags: N-terminal GST; dsDNA, one strand shown
# Method in brief: as §1
# SPIB = SPIB (Homo sapiens, UniProt Q01892 1-262); conditions: protein: recombinant; tags: N-terminal GST; dsDNA, one strand shown
# Method in brief: as §1
# ELK3 = molecular target: T6, ELK3 (Homo sapiens, UniProt P41970 1-407); conditions: protein: recombinant; tags: N-terminal GST; dsDNA, one strand shown
# T6 sequence: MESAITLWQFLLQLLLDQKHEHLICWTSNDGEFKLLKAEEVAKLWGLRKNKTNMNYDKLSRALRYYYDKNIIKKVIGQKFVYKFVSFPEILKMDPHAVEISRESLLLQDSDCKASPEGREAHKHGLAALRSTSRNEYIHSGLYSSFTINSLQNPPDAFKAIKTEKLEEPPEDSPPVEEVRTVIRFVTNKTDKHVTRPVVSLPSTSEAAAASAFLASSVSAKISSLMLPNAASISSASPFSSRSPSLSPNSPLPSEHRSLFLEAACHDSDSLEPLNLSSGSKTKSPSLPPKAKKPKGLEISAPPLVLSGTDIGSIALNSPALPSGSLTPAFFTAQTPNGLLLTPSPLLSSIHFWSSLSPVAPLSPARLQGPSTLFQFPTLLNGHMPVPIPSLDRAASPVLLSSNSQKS
# Method in brief: as §1
# FEV = molecular target: T7, FEV (Homo sapiens, UniProt Q99581 1-238); conditions: protein: recombinant; tags: N-terminal GST; dsDNA, one strand shown
# T7 sequence: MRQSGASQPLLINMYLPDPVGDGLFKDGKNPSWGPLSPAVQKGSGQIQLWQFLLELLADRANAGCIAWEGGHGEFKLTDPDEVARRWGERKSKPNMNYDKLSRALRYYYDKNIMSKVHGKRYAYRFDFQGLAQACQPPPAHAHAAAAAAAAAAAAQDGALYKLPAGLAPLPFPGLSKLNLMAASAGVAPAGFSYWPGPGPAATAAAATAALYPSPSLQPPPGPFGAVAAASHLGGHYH
# Method in brief: as §1
# ETV5 = ETV5 (Homo sapiens, UniProt P41161 1-510); conditions: protein: recombinant; tags: N-terminal GST; dsDNA, one strand shown
# Method in brief: as §1
# HSF1 = HSF1 (Homo sapiens, UniProt Q00613 1-529); conditions: protein: recombinant; tags: N-terminal GST; chain copies: 3; dsDNA, one strand shown
# Method in brief: as §1
# SPIC = molecular target: T8, SPIC (Homo sapiens, UniProt Q8N5J4 1-248); conditions: protein: recombinant; tags: N-terminal GST; dsDNA, one strand shown
# T8 sequence: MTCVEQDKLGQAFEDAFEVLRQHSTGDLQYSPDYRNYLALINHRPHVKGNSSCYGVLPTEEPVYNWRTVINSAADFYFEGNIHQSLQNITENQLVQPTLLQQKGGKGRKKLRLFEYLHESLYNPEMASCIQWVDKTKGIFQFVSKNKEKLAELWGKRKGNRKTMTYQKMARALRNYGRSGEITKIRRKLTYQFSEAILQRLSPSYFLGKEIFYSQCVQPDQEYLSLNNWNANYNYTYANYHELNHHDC
# Method in brief: as §1
# ELF4 = ELF4 (Homo sapiens, UniProt Q99607 1-663); conditions: protein: recombinant; tags: N-terminal GST; dsDNA, one strand shown
# Method in brief: as §1
# ELK4 = molecular target: T9, ELK4 (Homo sapiens, UniProt P28324-2 1-405); conditions: protein: recombinant; tags: N-terminal GST; dsDNA, one strand shown
# T9 sequence: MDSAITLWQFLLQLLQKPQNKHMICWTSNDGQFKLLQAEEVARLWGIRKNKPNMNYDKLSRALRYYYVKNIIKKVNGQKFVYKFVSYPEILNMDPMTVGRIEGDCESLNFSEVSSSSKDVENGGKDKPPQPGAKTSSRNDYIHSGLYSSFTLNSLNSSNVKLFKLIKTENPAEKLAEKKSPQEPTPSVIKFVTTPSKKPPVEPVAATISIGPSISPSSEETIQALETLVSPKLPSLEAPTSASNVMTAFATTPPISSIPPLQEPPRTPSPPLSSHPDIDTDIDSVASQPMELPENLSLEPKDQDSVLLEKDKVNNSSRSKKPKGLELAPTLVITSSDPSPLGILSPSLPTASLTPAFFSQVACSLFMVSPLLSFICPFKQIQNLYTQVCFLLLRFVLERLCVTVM
# Method in brief: as §1
# ETV2 = molecular target: T10, ETV2 (Homo sapiens, UniProt O00321 1-342); conditions: protein: recombinant; tags: N-terminal GST; dsDNA, one strand shown
# T10 sequence: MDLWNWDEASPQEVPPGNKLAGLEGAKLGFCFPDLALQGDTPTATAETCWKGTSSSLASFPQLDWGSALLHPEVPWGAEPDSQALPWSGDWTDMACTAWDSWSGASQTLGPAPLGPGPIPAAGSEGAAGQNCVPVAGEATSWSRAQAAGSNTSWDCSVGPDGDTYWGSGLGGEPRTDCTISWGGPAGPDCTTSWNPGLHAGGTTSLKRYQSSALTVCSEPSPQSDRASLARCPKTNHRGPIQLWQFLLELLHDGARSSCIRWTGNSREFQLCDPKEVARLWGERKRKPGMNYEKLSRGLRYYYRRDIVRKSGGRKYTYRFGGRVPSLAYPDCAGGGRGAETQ
# Method in brief: as §1
# ELF3 = molecular target: T11, ELF3 (Homo sapiens, UniProt P78545 1-371); conditions: protein: recombinant; tags: N-terminal GST; dsDNA, one strand shown
# T11 sequence: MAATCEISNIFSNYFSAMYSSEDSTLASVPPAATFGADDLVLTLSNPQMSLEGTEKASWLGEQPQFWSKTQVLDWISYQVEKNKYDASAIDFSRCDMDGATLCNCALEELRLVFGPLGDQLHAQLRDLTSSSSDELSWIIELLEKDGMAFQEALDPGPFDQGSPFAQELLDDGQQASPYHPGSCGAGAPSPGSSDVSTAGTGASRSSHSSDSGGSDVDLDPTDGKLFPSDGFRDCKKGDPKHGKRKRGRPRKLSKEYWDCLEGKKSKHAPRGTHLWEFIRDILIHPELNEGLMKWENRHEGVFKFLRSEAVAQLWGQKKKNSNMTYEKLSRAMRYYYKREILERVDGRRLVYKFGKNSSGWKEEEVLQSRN
# Method in brief: as §1
# CRX = CRX (Homo sapiens, UniProt O43186 1-299); conditions: protein: recombinant; tags: N-terminal GST; dsDNA, one strand shown
# Method in brief: as §1
# ETV1 = ETV1 (Homo sapiens, UniProt P50549 1-477); conditions: protein: recombinant; tags: N-terminal GST; dsDNA, one strand shown
# Method in brief: as §1
# Chain of SPIB (Q01892 whole entry): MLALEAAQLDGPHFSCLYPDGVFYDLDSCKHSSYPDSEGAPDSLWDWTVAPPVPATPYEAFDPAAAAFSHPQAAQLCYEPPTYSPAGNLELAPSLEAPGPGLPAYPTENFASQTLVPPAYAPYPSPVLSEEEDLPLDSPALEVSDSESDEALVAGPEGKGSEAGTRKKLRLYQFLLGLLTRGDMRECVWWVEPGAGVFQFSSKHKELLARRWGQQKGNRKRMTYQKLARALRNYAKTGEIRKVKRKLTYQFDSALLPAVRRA
# Chain of ELF4 (Q99607 whole entry): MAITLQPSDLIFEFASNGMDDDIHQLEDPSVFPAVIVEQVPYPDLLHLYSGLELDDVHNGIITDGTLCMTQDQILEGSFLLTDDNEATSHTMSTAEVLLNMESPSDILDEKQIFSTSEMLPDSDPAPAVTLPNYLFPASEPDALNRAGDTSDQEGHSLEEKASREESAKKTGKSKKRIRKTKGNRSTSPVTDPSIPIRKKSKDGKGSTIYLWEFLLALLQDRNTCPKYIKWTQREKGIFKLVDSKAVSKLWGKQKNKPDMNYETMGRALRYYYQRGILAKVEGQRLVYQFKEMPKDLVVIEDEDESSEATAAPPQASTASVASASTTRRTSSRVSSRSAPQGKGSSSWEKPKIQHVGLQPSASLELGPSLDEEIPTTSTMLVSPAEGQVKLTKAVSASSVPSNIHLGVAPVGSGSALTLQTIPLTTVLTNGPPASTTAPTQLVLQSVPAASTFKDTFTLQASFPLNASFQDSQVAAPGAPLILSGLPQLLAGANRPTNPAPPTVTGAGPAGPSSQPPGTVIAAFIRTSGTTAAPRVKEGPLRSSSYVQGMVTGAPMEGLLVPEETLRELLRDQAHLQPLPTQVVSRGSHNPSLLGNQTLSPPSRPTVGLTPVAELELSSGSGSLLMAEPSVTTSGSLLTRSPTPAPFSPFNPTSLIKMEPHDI
# Chain of HSF1 (Q00613 whole entry): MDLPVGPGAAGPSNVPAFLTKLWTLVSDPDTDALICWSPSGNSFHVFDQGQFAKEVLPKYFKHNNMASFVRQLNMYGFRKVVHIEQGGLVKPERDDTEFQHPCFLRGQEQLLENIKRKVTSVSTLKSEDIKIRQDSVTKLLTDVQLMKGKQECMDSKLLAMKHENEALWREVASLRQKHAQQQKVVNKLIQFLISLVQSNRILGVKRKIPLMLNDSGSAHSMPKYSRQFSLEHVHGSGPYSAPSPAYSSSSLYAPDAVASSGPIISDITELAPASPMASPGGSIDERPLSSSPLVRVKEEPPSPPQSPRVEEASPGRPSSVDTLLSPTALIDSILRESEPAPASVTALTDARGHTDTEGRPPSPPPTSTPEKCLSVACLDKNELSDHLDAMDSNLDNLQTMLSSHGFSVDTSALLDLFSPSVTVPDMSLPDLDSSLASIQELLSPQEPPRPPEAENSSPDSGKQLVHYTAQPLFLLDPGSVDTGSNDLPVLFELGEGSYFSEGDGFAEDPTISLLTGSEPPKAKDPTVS
# Chain of CRX (O43186 whole entry): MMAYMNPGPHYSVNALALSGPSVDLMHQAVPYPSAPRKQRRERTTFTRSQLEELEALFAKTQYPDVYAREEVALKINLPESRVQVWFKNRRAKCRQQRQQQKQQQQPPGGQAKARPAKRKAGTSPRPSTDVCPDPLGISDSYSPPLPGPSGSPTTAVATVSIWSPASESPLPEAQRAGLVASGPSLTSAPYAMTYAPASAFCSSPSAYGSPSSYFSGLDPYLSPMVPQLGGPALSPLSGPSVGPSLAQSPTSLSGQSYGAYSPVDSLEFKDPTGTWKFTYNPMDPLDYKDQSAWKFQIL
# Chain of ETV5 (P41161 whole entry): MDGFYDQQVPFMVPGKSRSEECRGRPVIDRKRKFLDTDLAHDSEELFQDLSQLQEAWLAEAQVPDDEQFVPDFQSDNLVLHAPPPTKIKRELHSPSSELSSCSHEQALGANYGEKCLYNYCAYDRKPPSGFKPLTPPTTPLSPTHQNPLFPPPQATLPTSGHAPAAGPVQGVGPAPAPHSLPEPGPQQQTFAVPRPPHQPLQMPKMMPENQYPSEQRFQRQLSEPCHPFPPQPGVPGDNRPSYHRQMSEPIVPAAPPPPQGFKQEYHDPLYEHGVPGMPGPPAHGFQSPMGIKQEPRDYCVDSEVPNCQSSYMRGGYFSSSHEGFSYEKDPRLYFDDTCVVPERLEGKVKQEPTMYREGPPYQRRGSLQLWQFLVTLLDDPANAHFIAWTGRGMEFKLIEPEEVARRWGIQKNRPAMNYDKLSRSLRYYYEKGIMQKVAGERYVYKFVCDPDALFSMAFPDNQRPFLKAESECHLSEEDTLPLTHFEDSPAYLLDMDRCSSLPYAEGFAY
# Chain of ETV1 (P50549 whole entry): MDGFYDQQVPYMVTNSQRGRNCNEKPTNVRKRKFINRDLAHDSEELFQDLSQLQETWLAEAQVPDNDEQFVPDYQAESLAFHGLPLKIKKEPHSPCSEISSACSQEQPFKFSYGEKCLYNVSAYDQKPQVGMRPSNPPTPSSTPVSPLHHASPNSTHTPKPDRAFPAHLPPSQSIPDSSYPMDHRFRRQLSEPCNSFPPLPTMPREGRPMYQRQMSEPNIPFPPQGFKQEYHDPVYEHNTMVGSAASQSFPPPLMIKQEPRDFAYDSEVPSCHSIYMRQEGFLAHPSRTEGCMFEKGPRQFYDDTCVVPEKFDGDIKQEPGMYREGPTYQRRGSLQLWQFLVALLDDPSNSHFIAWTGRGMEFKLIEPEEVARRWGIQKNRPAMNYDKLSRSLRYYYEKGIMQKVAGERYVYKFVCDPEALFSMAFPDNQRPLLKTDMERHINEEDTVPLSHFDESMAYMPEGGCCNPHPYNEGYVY
# Chain of ELF1 (P32519 whole entry): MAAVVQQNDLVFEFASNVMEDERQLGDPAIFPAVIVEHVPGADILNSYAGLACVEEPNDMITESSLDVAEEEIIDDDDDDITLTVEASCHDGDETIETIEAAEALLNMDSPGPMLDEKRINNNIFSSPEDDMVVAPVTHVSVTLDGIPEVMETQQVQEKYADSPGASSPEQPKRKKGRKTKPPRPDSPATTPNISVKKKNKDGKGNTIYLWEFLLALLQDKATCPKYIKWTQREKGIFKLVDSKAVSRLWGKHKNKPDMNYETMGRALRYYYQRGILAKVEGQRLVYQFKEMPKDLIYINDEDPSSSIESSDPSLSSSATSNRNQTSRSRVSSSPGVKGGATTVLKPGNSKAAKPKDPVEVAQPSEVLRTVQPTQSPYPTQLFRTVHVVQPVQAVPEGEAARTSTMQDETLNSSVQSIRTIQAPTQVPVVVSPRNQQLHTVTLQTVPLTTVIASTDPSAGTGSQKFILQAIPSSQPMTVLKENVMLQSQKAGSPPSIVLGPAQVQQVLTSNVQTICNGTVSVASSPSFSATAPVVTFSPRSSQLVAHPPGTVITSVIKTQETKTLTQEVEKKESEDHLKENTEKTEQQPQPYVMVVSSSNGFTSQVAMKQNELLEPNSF
sequence,measurement,setting,value
TCGATC,binding signal,FLI1,"1.31 fold enrichment (6-mer frequency, TF over GST control)"
same,binding signal,ELK1,"1.08 fold enrichment (6-mer frequency, TF over GST control)"
same,binding signal,GABPA,"1.14 fold enrichment (6-mer frequency, TF over GST control)"
same,binding signal,ERG,"1.18 fold enrichment (6-mer frequency, TF over GST control)"
same,binding signal,ELF1,"1.27 fold enrichment (6-mer frequency, TF over GST control)"
same,binding signal,EHF,"1.16 fold enrichment (6-mer frequency, TF over GST control)"
same,binding signal,SPI1,"1.11 fold enrichment (6-mer frequency, TF over GST control)"
same,binding signal,SPIB,"1.25 fold enrichment (6-mer frequency, TF over GST control)"
same,binding signal,ELK3,"1.27 fold enrichment (6-mer frequency, TF over GST control)"
same,binding signal,FEV,"1.09 fold enrichment (6-mer frequency, TF over GST control)"
same,binding signal,ETV5,"1.19 fold enrichment (6-mer frequency, TF over GST control)"
same,binding signal,HSF1,"1.54 fold enrichment (6-mer frequency, TF over GST control)"
same,binding signal,SPIC,"1.1 fold enrichment (6-mer frequency, TF over GST control)"
same,binding signal,ELF4,"1.14 fold enrichment (6-mer frequency, TF over GST control)"
same,binding signal,ELK4,"1.15 fold enrichment (6-mer frequency, TF over GST control)"
same,binding signal,ETV2,"1.06 fold enrichment (6-mer frequency, TF over GST control)"
same,binding signal,ELF3,"1.17 fold enrichment (6-mer frequency, TF over GST control)"
same,binding signal,CRX,"1.23 fold enrichment (6-mer frequency, TF over GST control)"
same,binding signal,ETV1,"1.16 fold enrichment (6-mer frequency, TF over GST control)"
